Some structures have more than one record in an assay (separate samples or runs), and their calls can disagree. Calls of active or inactive are those of the source. The calls were made as follows, unless noted: active = hit-call score of the fitted dose curve at least 0.9, where 1 is the maximum; inconclusive = response in the unintended direction; inactive = score below 0.9.
Read-out: matrix metalloproteinase-1 (MMP1), MMP1 (gene 4312)
Test: LTEA_HepaRG_MMP1: Life Technologies and Expression Analysis (LTEA) Assay for matrix metalloproteinase-1 (MMP1) using HepaRG (AID 2283658; active = hit-call score of the fitted dose curve at least 0.9, where 1 is the maximum; inactive = score below 0.9)
Details: mRNA level, 48 h; actives raise or lower the signal
Summary of the method: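 Differentiated human HepaRG cells, 48 h post-plating in serum-free induction medium, were exposed 48 h to eight half-log concentrations topping at 100 uM in 0.5% DMSO, duplicate. MMP1 mRNA measured by Fluidigm TaqMan qRT-PCR, normalized to ACTB, GAPDH, POLR2A; bidirectional fits versus DMSO.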

Question: `CCCOC(=O)c1cc(O)c(O)c(O)c1` was tested. Which outcome did it give?
Answer: Its outcome is “inactive”.

Question: For `CCCCCCCCCCCCO`, which outcome is on record?
Answer: Its outcome is “inactive”.

Question: `CC(C)(C)c1csc(-c2cc3cc(OCc4ccccc4CC(=O)O)ccc3o2)n1` was tested. Which outcome did it give?
Answer: The outcome was “inactive”.

Question: With `Cc1occc1C(=O)Nc1ccc(C(=O)N2CCC(F)(F)/C(=C\C(=O)N3CCC(N4CCCCC4)CC3)c3ccccc32)cc1` as the compound, how does the outcome read?
Answer: Its outcome is “inactive”.

Question: How did the outcome turn out when `CCN(CC)C(=O)c1cc(S(=O)(=O)Cc2ccccc2)c(N2CCC(c3ccccc3)CC2)cc1N(CC)CCN(C)C` was run?
Answer: The outcome was “inactive”.

Question: With `O=C1c2ccccc2C(=O)N1CCc1noc(-c2ccc(CN3CCCCCC3)s2)n1` as the compound, how does the outcome read?
Answer: Its outcome is “inactive”.

Question: `C[C@]12CC[C@@H]3c4ccc(O)cc4CC[C@H]3[C@@H]1CC[C@H]2O` was tested. Which outcome did it give?
Answer: The outcome was “inactive”.

System: Thyroperoxidase (TPO), gene 54314
Test: CCTE_Simmons_AUR_rTPO: CCTE's Amplex UltraRed Assay for Thyroperoxidase (TPO) Inhibition, Simmons Lab (AID 2283662);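 as to AC50: potency for loss of signal meaning inhibition of peroxidase activity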
Details: not given
Summary of the method: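 Cell-free peroxidase activity assay using rat thyroid gland microsomes with excess H2O2 (300 uM) and 25 uM Amplex UltraRed. Compounds tested from 5 nM to 87.5 uM; fluorescence measured after 30 min at 37C, analysed relative to DMSO baseline.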

Question: Which AC50 does the source give for `OC12N=C(c3ccccc3)SC1Cc1cc(Cl)ccc12` (stereo not drawn) here?
Answer: The AC50 was 13 µM (active).

Question: For `CCCCCc1ccc(N)cc1`, which AC50 is on record?
Answer: Its AC50 is 0.0637 µM (active).

Question: `CN(C)c1ccc(C(=C2C=CC(=[N+](C)C)C=C2)c2ccc(N(C)C)cc2)cc1` was tested. Which AC50 did it give?
Answer: The AC50 was 15.9 µM (active).

Question: With `CCCOC(=O)c1cc(O)c(O)c(O)c1` as the compound, how does the AC50 read?
Answer: The AC50 was 0.772 µM (active).

Question: With `CN(C[C@@H](CC[N+]12CCC(C3CCCCC3)(CC1)CC2)c1ccc(Cl)c(Cl)c1)C(=O)c1cc(C(F)(F)F)cc(C(F)(F)F)c1` as the compound, how does the AC50 read?
Answer: Its AC50 is 43.8 µM (active).

Question: `NCc1cccc(C2CCN(C(=O)c3ccc(C#Cc4ccccc4F)o3)CC2)c1` was tested. Which outcome did it give?
Answer: Its outcome is “inactive”.

Question: For `CC(C)(C)c1csc(-c2cc3cc(OCc4ccccc4CC(=O)O)ccc3o2)n1`, which AC50 is on record?
Answer: The AC50 was 43.8 µM (active).

Question: Which AC50 does the source give for `O=c1c(-c2ccc(O)cc2)coc2cc(O)cc(O)c12` here?
Answer: The AC50 was 3.6 µM (active).

Question: Which AC50 does the source give for `CO[C@H]1/C=C/O[C@@]2(C)Oc3c(C)c(O)c4c(O)c(c(/C=N/N5CCN(C)CC5)c(O)c4c3C2=O)NC(=O)/C(C)=C\C=C\[C@H](C)[C@H](O)[C@@H](C)[C@@H](O)[C@@H](C)[C@H](OC(C)=O)[C@@H]1C` here?
Answer: Its AC50 is 3.3 µM (active).

Question: How did the outcome turn out when `Cc1c2ccccc2c(C)c2c1ccc1ccccc12` was run?
Answer: The outcome was “inactive”.

Question: `CC(=O)N1CCN(c2ccc(OC[C@H]3CO[C@](Cn4ccnc4)(c4ccc(Cl)cc4Cl)O3)cc2)CC1` was tested. Which AC50 did it give?
Answer: The AC50 was 19.2 µM (active).

Question: `CCOC(=O)O[C@H](C)OC(=O)c1ccc2c(c1)cc(C(=O)NC1CCN(C(C)C)CC1)n2Cc1cc(-c2ccc(Cl)s2)on1` was tested. Which AC50 did it give?
Answer: The AC50 was 9.93 µM (active).

Question: With `Oc1ccccc1` as the compound, how does the AC50 read?
Answer: Its AC50 is 23.6 µM (active).

Question: What about the outcome of the same compound?
Answer: Its outcome is “inactive”.

Question: `O=C1O[C@H]([C@@H](O)CO)C(O)=C1O` was tested. Which AC50 did it give?
Answer: The AC50 was 43.8 µM (active).

Question: How did the AC50 turn out when `CC/C(=C(/CC)c1ccc(O)cc1)c1ccc(O)cc1` was run?
Answer: Its AC50 is 5.22 µM (active).

Question: For `CCCCCCCCOC(=O)c1cc(O)c(O)c(O)c1`, which AC50 is on record?
Answer: Its AC50 is 0.921 µM (active).

Question: With `Oc1ccc2ccccc2c1` as the compound, how does the AC50 read?
Answer: The AC50 was 3.13 µM (active).

Question: How did the AC50 turn out when `O=C(O)Cc1cc(I)c(Oc2ccc(O)c(I)c2)c(I)c1` was run?
Answer: Its AC50 is 0.32 µM (active).

Question: Which AC50 does the source give for `CC(C)(c1cc(Br)c(O)c(Br)c1)c1cc(Br)c(O)c(Br)c1` here?
Answer: The AC50 was 18.5 µM (active).

Question: With `COc1cc(C(=O)NC2CCN(C)CC2)ccc1Nc1ncc2c(n1)N(C1CCCC1)CC(F)(F)C(=O)N2C` as the compound, how does the AC50 read?
Answer: The AC50 was 40.7 µM (active).

Question: Which AC50 does the source give for `CC(C)(C)c1cc(/C=C2\SC(N)=NC2=O)cc(C(C)(C)C)c1O` here?
Answer: Its AC50 is 5.18 µM (active).

Question: For `O=C(Nc1ccc(Cl)cc1)Nc1ccc(Cl)c(Cl)c1`, which AC50 is on record?
Answer: The AC50 was 18.9 µM (active).

Question: For `O=C1CCC(C2CCCCC2)CC1`, which outcome is on record?
Answer: The outcome was “inactive”.

Question: Which AC50 does the source give for `CCN(Cc1cccc(S(=O)(=O)O)c1)c1ccc(C(=C2C=CC(=[N+](CC)Cc3cccc(S(=O)(=O)O)c3)C=C2)c2ccccc2S(=O)(=O)[O-])cc1` here?
Answer: Its AC50 is 19.2 µM (active).

Question: With `C[C@]12CC[C@@H]3c4ccc(O)cc4CC[C@H]3[C@@H]1CC[C@H]2O` as the compound, how does the AC50 read?
Answer: Its AC50 is 4.06 µM (active).

— PubChem BioAssay (EPA / NIEHS)
